BAZ2B inh – qHTS Assay for Inhibitors of BAZ2B; Bromodomain adjacent to zinc finger domain protein 2B (Homo sapiens), Q9UIF8; AlphaScreen BAZ2B-H3K14Ac peptide displacement; Potency, µM (series often up to 114 µM), for the others: top-dose activity change, negative = inhibition, hits mostly inhibitors; 360,000 tested, 4.4% active; also: % is scaled to controls: 0 for no effect and ±100 for the full control effect; nearly all actives have a fitted effect of over 60% in size
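In this displacement format the biotinylated H3(5-23) peptide acetylated at Lys14 serves as ligand at 50 nM, with BAZ2B at 50 nM in PBS pH 7.4 containing 0.01% Tween-20. Donor and acceptor beads are 10 ug/mL final.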
Sfp inh – qHTS Assay for Inhibitors of Bacillus subtilis Sfp phosphopantetheinyl transferase (PPTase); 4'-phosphopantetheinyl transferase ffp (Bacillus subtilis), Q9F4F7; Biochemical Sfp PPTase activity, qHTS; Potency, µM, for inactives: largest response in the series, negative = inhibition, most hits filed as inhibitors; 310,000 tested, 3.5% active; AID 1490, 2009;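 also: the enzyme is Sfp with the accession as filed and its product quenches rhodamine fluorescence; 0% = enzyme reaction without inhibitor and -100% = no enzyme wells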
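Step 1, compound plus 15 nM Sfp-PPTase, 15 min, room temperature. Step 2, add rhodamine-CoA (5 uM) and BHQ-2-YbbR (12.5 uM). Step 3, read 525/598 nm fluorescence at 0 and 30 min.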
HP1b binding inh – HTS for Inhibitors of HP1-beta Chromodomain Interactions with Methylated Histone Tails; Chromobox protein homolog 1 (Homo sapiens), P83916; AlphaScreen HP1-beta / biotin-H3K9me3 peptide binding; Potency, µM (highest dose often 114 µM), without a hit: at the top dose activity change, negative = inhibition, most hits filed as inhibitors; 390,000 tested, 0.56% active; also: nearly all actives have a fitted effect of over 70% in size
Target sequence (P83916 whole entry, looked up): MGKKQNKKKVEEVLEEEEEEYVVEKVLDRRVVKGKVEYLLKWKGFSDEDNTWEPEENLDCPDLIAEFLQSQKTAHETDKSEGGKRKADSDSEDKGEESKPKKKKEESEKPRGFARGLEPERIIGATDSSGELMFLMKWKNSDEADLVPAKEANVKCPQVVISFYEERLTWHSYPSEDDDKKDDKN
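AlphaScreen: HP1-beta (50 nM) preformed 30 min with biotin-H3(1-18)K9me3 peptide (50 nM) in PBS pH 7.4, 0.01% Tween-20. Compound added for 30 min at RT, then streptavidin donor/nickel chelate acceptor beads (10 ug/mL) for 30 min.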
JMJD2A Tudor – qHTS Assay for Inhibitors of JMJD2A-Tudor Domain; Lysine-specific demethylase 4A (Homo sapiens), O75164; AlphaScreen JMJD2A-Tudor / H3K4me3 peptide binding; Potency, µM (series often up to 114 µM), for inactives: at the highest dose activity change, negative = inhibition, actives largely listed as inhibitors; 390,000 tested, 4.4% active; AID 504339, 2011; also: % is scaled to controls: 0 for no effect and ±100 for the full control effect; nearly all actives have a fitted effect of over 50% in size
G9a inh – qHTS Assay for Inhibitors of Histone Lysine Methyltransferase G9a. 350,000 tested, 8.8% active. Histone-lysine N-methyltransferase EHMT2 (Homo sapiens), Q96KQ7. G9a H3K9 monomethylation, AlphaScreen, 2 h. Potency, µM (doses to about 102 µM), without a hit: top-dose activity, negative = inhibition, most hits filed as inhibitors; also: % is scaled to controls: 0 for no effect and ±100 for the full control effect; nearly all actives have a fitted effect of over 75% in size
Target sequence (Q96KQ7 913-1193 limits assumed): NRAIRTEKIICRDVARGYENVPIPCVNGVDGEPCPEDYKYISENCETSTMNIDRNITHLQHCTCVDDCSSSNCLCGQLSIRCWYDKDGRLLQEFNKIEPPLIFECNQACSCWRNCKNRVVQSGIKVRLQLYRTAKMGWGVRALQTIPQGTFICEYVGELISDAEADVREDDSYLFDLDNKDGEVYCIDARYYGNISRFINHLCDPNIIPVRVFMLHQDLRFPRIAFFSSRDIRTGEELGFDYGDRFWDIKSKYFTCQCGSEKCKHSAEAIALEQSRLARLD
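Compounds were preincubated with 20 nM G9a for 15 min, after which biotinylated H3K9 peptide (500 nM) and SAM (20 uM) started a 2 h room-temperature reaction. Monomethylated product was quantified by antibody-based AlphaScreen chemiluminescence.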
Active calls of the source: *; ? = inconclusive; · = no result shown; [ ] = another dose, or the depositor's remark. A selection: hits, their analogues and other compounds. The true share with any hit is near 12%. Calls follow the shape of the dose curve; as a rule, active = well fitted curve in the direction sought with a large enough effect; inconclusive = small, poorly fitted or top-dose-only effect, or another doubt; inactive = no such curve, though single readings can be large; an effect the other way counts as inactive or inconclusive. Potency is read from the fitted curve at half-maximal effect.

SMILES	BAZ2B inh	Sfp inh	HP1b binding inh	JMJD2A Tudor	G9a inh
O=C(Nc1ccc(S(=O)(=O)N2CCCc3ccccc32)cc1)C1CCCO1 (stereo not drawn)	4%	2%	7%	-25%	45µM*
Cc1cccc2cc(CN(C(=O)c3cccc([N+](=O)[O-])c3)C(C)C)c(=O)[nH]c12	1%	11%	14%	-15%	-26%
CC(=O)N1c2ccc(S(=O)(=O)NCCC(=O)Nc3ccc(C)cc3Br)cc2CC1C (stereo not drawn)	-14%	·	36%	3%	-3%[59 µM]
S=c1[nH]nc(-c2ccccc2)n1/N=C/c1ccc(Cl)cc1	-30%	2%	11%	?	2.5µM*
CC1=C(C(=O)Nc2ccc(Cl)cc2)C(c2ccncc2)C(C#N)=C(SCC(N)=O)N1 (stereo not drawn)	-4%	89µM*	41%	-12%	?
C/C(=N\Nc1cccc([N+](=O)[O-])c1)c1cc2ccccc2o1	-25%	21%	35%	-26%	-30%
O=C(COc1ccc2ccccc2c1)Nc1ccc(Cc2ccncc2)cc1	?	-3%	61%	79µM*	-10%
CCc1nnc2n1N=C(c1ccc(Cl)cc1)CS2	0%	2%	33%	-17%	-1%
COc1cccc(OCc2cc(C3Nc4ccccc4C(=O)N3Cc3ccco3)ccc2OC)c1 (stereo not drawn)	-25%	14µM*	12%	-30%	?
C/C(C/C(C)=C1/SC(=S)NC1=O)=C1\SC(=S)NC1=O	-16%	79µM*	?	?	28µM*
Cc1ccc2[nH]c(=O)c(C(c3nnnn3CCc3ccccc3)N3CCOCC3)cc2c1 (stereo not drawn)	13%	-19%	30%	1%	7.9µM*
O=C1CC(c2nc3ccccc3[nH]2)CN1c1ccccc1 (stereo not drawn)	-5%	14%	1%	-15%	?
C(=C\c1ccccc1)/CSc1ccccn1	163%	11%	139%	123%	164%
COc1cc(C2c3c([nH]c(=O)[nH]c3=O)Nc3ccc4ccccc4c32)cc(OC)c1OC (stereo not drawn)	56µM*	56µM*	71µM*	?	?
C(=C1/CCCC2=C1Nc1ncnn1C2c1ccccc1)/c1ccccc1 (stereo not drawn)	-38%[57.1 µM]	50µM*	·	·	45µM*
O=C(Nc1nc2c(s1)CN(Cc1ccccc1)CC2)c1c(F)cccc1F	·	-6%	-8%	50µM*	8.9µM*
Cc1ccc2occ(C3NC(C(=O)O)CS3)c(=O)c2c1 (stereo not drawn)	50µM*	14µM*	44%	4%	5µM*
COC(=O)c1ccc(CN2CCN(Cc3ccc(C(=O)OC)o3)CC2)o1	·	20%	19%	5%	11µM*
CN(C)C(CNS(=O)(=O)c1cc([N+](=O)[O-])ccc1Cl)c1ccco1 (stereo not drawn)	·	·	-17%	?	·
Cc1cccc(/C=N/NC(=O)C(C)Nc2cccc3ccccc23)n1 (stereo not drawn)	-9%	-15%	19%	?	?
COc1cc2nc(=S)n(CCCN3CCOCC3)c(N)c2cc1OC	-21%	50µM*	22%	-16%	?
COc1ccc(/C=C/C(=O)Nc2cccc(C(C)=O)c2)cc1	2%	-10%	33%	-19%	-3%[59 µM]
O=CN/C=C/c1cc(O)ccc1O	79µM*	14µM*	?	3.2µM*	1.4µM*
C/C(=N\NC(=O)CCCNc1ccc(C)cc1)c1ccccn1	56µM*	-4%	7%	?	16µM*
COc1ccc(CN(Cc2cccn2C)C(=O)c2cc3cc(OC)ccc3[nH]2)cc1	?	5%	-31%	?	50µM*
SMILES	BAZ2B inh	Sfp inh	HP1b binding inh	JMJD2A Tudor	G9a inh
Nc1ccc2ncccc2c1N	?	6.3µM*	37%	-36%	-9%[59 µM]
CCOC(=O)Cc1nnc(NC(=O)Nc2ccccc2)s1	0%	14%	31%	-5%	-12%
O=C(O)c1cccc(-n2cccc2/C=C2\NC(=O)N(Cc3ccc(F)cc3)C2=O)c1	50µM*	-25%	79µM*	56µM*	22µM*
CC(=O)C1C(=O)CC(c2ccc(Cl)cc2)CC1=O (stereo not drawn)	-23%	18%	9%	?	56µM*
Cc1nc(C)n(C)c(=O)c1-c1ccccc1	0%	5%	44%	-4%	-10%
CCCOc1ccc(C(=O)NCc2cccnc2)cc1	-36%	6%	34%	-2%	0%[12.7 µM]
CCN(CCNC(=O)CC1Oc2ccccc2NC1=O)c1ccccc1 (stereo not drawn)	-24%	4%	19%	-26%	79µM*
Cc1ccc(C(=O)NCCSc2c[nH]c3ccccc23)cc1C	-25%	·	6%	-29%	?
Cc1ccc(C(=O)N2C3=C(CCCC3)C(=O)NC23CCCCC3)cc1	?	1%	25%	-18%[57.1 µM]	5%
CC(=O)N1CCCc2cc(S(=O)(=O)CCC(=O)N3CCN(c4cccc(C)c4)C(C)C3)ccc21 (stereo not drawn)	50µM*	6%	-25%	56µM*	50µM*
COc1ccccc1CC(=O)NNS(=O)(=O)c1ccccc1[N+](=O)[O-]	4%	-2%	7%	-18%	24%
COCCCn1c(SCC(=O)Nc2oc(C)c3c(C)n[nH]c(=O)c23)nc2ccccc2c1=O	-1%	·	19%	-4%	50µM*
COc1ccc(CNC(=O)C2(CC3CC(c4ccccc4)=NO3)CCN(C(=O)C3(C)CC3)CC2)cc1 (stereo not drawn)	·	·	35%	-17%	·
COc1ccc(N2CCN(CCCNC(=O)Cn3c(=O)c4cccn4c4cccnc43)CC2)cc1	32µM*	13%	-12%	50µM*	40µM*
Cn1nnnc1Sc1ncnc2scc(-c3cccs3)c12	10µM*	·	?	25µM*	-21%[0.501 µM]
Cc1cc(C)c(S(=O)(=O)N2CCN(C3CC(=O)N(c4ccccc4Cl)C3=O)CC2)c(C)c1 (stereo not drawn)	·	·	47%	-31%	·
COc1ccc2c(c1)C(=O)c1ccccc1CO2	109%	28µM*	107%	45%	-43%[59 µM]
OC(CNCC1(N2CCCCC2)CCCCC1)COc1ccc(Cl)cc1Cl (stereo not drawn)	-31%	-5%	?	2.8µM*	50µM*
CCOc1ccc(NC(=O)C(CC(=O)O)Cc2ccc(Br)cc2)cc1 (stereo not drawn)	-13%	11%	10%	-11%	-9%
Cc1nc2sc(C(=O)O)c(N)c2c2c1COC(C)(C)C2	7%	40µM*	11%	14µM*	3.2µM*
